Laboratory results taken from PubChem BioAssay (EPA / NIEHS).
The source made the active and inactive calls. How the source made its calls: active means hit-call score of the fitted dose curve at least 0.9, where 1 is the maximum; inactive means score below 0.9.

What was measured:
[1] = ATG_CRE_CIS: Attagene CIS-FACTORIAL HepG2 Assay for human cAMP Responsive Element (CRE) binding protein 3 (AID 2282926); conditions: HepG2 CRE cis-reporter, Attagene multiplexed mRNA; actives raise or lower the signal
Summary of the method: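 Assay format: transient reporter transfection of HepG2, 24 h treatment, total RNA isolation with DNase I step. Reporter abundance read by fluorescence after PCR and capillary separation; DMSO-normalised gain or loss fitting.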

[2] = biological target: CCAAT/enhancer-binding protein beta (Homo sapiens) (UniProt P17676); assay: ATG_C_EBP_CIS: Attagene CIS-FACTORIAL HepG2 Assay for human CCAAT/Enhancer Binding Protein (C/EBP) beta (AID 2282927); conditions: HepG2 Attagene cis-factorial transcription factor reporter; actives raise or lower the signal
Chain of CCAAT/enhancer-binding protein beta (Homo sapiens) (P17676 whole entry, looked up): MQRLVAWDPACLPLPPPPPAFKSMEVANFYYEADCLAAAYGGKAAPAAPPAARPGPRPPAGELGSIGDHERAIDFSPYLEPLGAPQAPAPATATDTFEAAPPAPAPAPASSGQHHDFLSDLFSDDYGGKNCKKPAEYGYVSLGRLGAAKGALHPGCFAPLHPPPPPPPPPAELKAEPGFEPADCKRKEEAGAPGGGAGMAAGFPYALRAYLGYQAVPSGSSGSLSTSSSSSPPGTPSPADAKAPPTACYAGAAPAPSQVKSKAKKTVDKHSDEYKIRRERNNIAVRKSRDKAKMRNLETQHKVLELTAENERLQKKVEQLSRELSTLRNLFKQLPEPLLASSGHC
Summary of the method: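 HepG2, transient MRTU transfection, 24 h treatment. RT-PCR plus CE fluorescence; DMSO negative control, bidirectional fit.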

[3] = ATG_CMV_CIS: Attagene CIS-FACTORIAL HepG2 Assay for human CMV (Internal Marker) (AID 2282928); conditions: HepG2 CMV promoter reporter, transcription factor profiling; actives raise or lower the signal;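 further: endpoint acts as a background internal control marker rather than a target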
Summary of the method: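 Fluorescence intensity of RT-PCR-derived reporter fragments, resolved by capillary electrophoresis, gives the signal. HepG2 liver cells bearing transfected cis-element reporters were treated 24 h; activity in either direction was fit relative to DMSO-treated controls.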

[4] = ATG_DR4_LXR_CIS: Attagene CIS-FACTORIAL HepG2 Assay for human Liver X Receptor (LXR), DR4 submotif (AID 2282929); conditions: HepG2 Attagene DR4 cis-reporter, mRNA transcription; actives raise or lower the signal
Summary of the method: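 HepG2 cells transiently transfected with cis-promoter-driven multiplexed reporter units (DR4 element) were dosed for 24 h. Reporter mRNA was quantified by RT-PCR, fluorescent primer extension, HpaI digestion and capillary electrophoresis; bidirectional fitting versus DMSO baseline.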

[5] = ATG_AP_2_CIS: Attagene CIS-FACTORIAL HepG2 Assay for human Activator Protein 2 (AP-2) (AID 2282932); conditions: HepG2 AP-2 cis-reporter, Attagene transcription factor profiling; actives raise or lower the signal
Summary of the method: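 Read-out: fluorescent reporter mRNA via RT-PCR and capillary electrophoresis, 24 h post-dose in transiently transfected HepG2. Endogenous factors drive cis-promoter reporters; gain or loss of signal fitted bidirectionally against DMSO.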

[6] = ATG_E_Box_CIS: Attagene CIS-FACTORIAL HepG2 Assay for human Enhancer Box (E-box) (AID 2282936); conditions: HepG2 E-box cis-reporter transcription, actives raise or lower the signal
Summary of the method: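 Transiently transfected HepG2, endogenous TF-driven reporters, 24 h dosing. Readout: RT-PCR plus capillary electrophoresis of fluorescent reporter fragments. Gain or loss of signal fitted bidirectionally against DMSO baseline.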

[7] = ATG_EGR_CIS: Attagene CIS-FACTORIAL HepG2 Assay for human Early Growth Response 1 (EGR1) (AID 2282938); conditions: HepG2 Attagene CIS-FACTORIAL EGR reporter mRNA; actives raise or lower the signal
Summary of the method: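 HepG2 cells transiently transfected with cis-promoter-driven multiplexed reporter transcription units; reporter mRNA measured 24 h after compound dosing by RT-PCR, 6-FAM primer extension, HpaI digestion and capillary electrophoresis. Bidirectional fit versus DMSO baseline.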

[8] = ATG_M_19_CIS: Attagene CIS-FACTORIAL HepG2 Assay for M19 Transcription Factor (Internal Marker) (AID 2282939); conditions: HepG2 Attagene CIS-FACTORIAL M19 internal marker reporter; actives raise or lower the signal
Summary of the method: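 Following a 24 h exposure, RNA from transfected HepG2 cells was reverse-transcribed, PCR-amplified with reporter-specific primers, end-labelled with 6-FAM and HpaI-digested before capillary separation. Values represent gain or loss versus DMSO.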

[9] = ATG_Ets_CIS: Attagene CIS-FACTORIAL HepG2 Assay for human Erythroblast Transformation Specific (ETS) (AID 2282941); conditions: HepG2 ETS cis-reporter transcription, actives raise or lower the signal
Summary of the method: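 Multiplexed reporter transcript profiling: HepG2, 24 h treatment, total RNA to cDNA, PCR, 6-FAM labelling, HpaI cut, capillary electrophoresis. Gain- or loss-of-signal fitted against DMSO.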

[10] = biological target: Hepatocyte nuclear factor 3-beta (Homo sapiens) (UniProt Q9Y261); assay: ATG_FoxA2_CIS: Attagene CIS-FACTORIAL HepG2 Assay for human Forkhead box A2 (FOXA2) (AID 2282942); conditions: HepG2 cis-reporter transcription factor activity, 24 h; actives raise or lower the signal
Chain of Hepatocyte nuclear factor 3-beta (Homo sapiens) (Q9Y261 whole entry, looked up): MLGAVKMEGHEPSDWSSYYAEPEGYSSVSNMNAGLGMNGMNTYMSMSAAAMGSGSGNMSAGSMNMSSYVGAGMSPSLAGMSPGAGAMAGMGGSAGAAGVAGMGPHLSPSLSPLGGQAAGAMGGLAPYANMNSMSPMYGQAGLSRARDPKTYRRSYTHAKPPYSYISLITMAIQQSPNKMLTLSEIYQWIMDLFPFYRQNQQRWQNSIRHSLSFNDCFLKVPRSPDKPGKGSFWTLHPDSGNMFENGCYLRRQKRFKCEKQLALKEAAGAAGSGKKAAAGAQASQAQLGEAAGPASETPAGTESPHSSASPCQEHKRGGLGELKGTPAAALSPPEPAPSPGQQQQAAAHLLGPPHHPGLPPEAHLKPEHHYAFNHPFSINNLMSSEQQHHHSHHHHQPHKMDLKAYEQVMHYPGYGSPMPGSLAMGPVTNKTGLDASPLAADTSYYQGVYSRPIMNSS
Summary of the method: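 HepG2 cells transiently transfected with multiple cis-regulated reporter transcription units, dosed for 24 h. Reporter mRNA measured by RT-PCR, 6-FAM labelling, HpaI digestion and capillary electrophoresis; bidirectional fitting against DMSO baseline.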

[11] = ATG_FoxO_CIS: Attagene CIS-FACTORIAL HepG2 Assay for human Forkhead box O (FoxO) (AID 2282943); conditions: HepG2 Attagene cis-reporter, FoxO element, mRNA; actives raise or lower the signal
Summary of the method: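 Transfected HepG2 reporter cells exposed to test chemical for 24 h; reporter RNA measured by reverse transcription, PCR and fluorescent capillary electrophoresis; curves fitted for increases and decreases against DMSO.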

[12] = ATG_GATA_CIS: Attagene CIS-FACTORIAL HepG2 Assay for human GATA Binding Protein (AID 2282944); conditions: HepG2 GATA cis-element reporter, Attagene multiplex mRNA; actives raise or lower the signal
Summary of the method: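 DMSO serves as negative control and baseline for bidirectional fitting of reporter mRNA changes. HepG2 cells bearing transiently transfected cis-promoter reporters were exposed 24 h; transcripts detected via RT-PCR and capillary electrophoresis.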

[13] = ATG_M_32_CIS: Attagene CIS-FACTORIAL HepG2 Assay for M32 Transcription Factor (Internal Marker) (AID 2282949); conditions: HepG2 Attagene cis-factorial M32 reporter, mRNA; actives raise or lower the signal;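 further: background control marker of the multiplexed CIS panel rather than a real target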
Summary of the method: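 Transient MRTU transfection of HepG2; 24 h compound treatment; TriZol RNA, oligo(dT) RT, reporter PCR, 6-FAM primer extension, HpaI cut, CE. Gain/loss of signal vs DMSO.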

[14] = ATG_M_06_CIS: Attagene CIS-FACTORIAL HepG2 Assay for M06 Transcription Factor (Internal Marker) (AID 2282950); conditions: HepG2 Attagene CIS-FACTORIAL M06 internal marker reporter; actives raise or lower the signal
Summary of the method: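 Fluorescence-labelled RT-PCR products from cis-promoter reporter units, cut with HpaI and resolved by capillary electrophoresis, give the signal. Cells are human HepG2, dosed for 24 h. Serves as background control, fitted relative to DMSO.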

[15] = ATG_PXRE_CIS: Attagene CIS-FACTORIAL HepG2 Assay for human Pregnane X Receptor Element (PXRE) (AID 2282957); conditions: HepG2 Attagene CIS-FACTORIAL PXRE reporter, mRNA; actives raise or lower the signal
Summary of the method: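 Using HepG2 transfected with multiple reporter transcription units, endogenous factor-driven transcription was scored as reporter mRNA after 24 h exposure.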

[16] = ATG_Sox_CIS: Attagene CIS-FACTORIAL HepG2 Assay for human SRY-box transcription factor (SOX) (AID 2282960); conditions: HepG2 Attagene cis-factorial SOX reporter, mRNA; actives raise or lower the signal
Summary of the method: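 HepG2 cells transiently transfected with cis-element-driven multiple reporter transcription units, dosed 24 h; reporter mRNA measured by RT-PCR, FAM labelling, HpaI digestion and capillary electrophoresis. Bidirectional fit versus DMSO baseline.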

[17] = biological target: Transcription factor Sp1 (Homo sapiens) (UniProt P08047); assay: ATG_Sp1_CIS: Attagene CIS-FACTORIAL HepG2 Assay for human Specificity Protein 1 (Sp1) (AID 2282961); conditions: HepG2 Sp1 cis-reporter transcription, actives raise or lower the signal
Chain of Transcription factor Sp1 (Homo sapiens) (P08047 whole entry, looked up): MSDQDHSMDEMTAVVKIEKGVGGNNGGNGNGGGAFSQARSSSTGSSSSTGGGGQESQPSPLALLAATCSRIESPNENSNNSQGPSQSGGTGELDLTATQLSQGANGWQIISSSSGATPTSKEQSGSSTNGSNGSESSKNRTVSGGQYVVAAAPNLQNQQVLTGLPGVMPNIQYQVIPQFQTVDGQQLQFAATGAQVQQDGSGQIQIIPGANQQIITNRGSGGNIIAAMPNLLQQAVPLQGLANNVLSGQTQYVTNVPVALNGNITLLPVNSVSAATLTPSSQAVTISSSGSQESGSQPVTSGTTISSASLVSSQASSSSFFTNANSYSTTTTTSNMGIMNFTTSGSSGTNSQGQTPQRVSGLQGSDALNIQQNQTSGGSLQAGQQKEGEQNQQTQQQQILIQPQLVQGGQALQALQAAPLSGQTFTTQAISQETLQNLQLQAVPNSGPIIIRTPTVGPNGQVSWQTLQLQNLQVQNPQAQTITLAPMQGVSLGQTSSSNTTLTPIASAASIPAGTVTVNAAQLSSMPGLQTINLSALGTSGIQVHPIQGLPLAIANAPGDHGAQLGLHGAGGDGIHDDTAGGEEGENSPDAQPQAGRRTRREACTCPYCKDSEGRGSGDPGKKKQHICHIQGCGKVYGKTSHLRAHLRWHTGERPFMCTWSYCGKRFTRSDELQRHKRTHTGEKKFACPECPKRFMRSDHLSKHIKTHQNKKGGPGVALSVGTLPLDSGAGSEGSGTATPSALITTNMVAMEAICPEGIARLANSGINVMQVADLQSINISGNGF
Summary of the method: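 HepG2 cells transiently transfected with multiple reporter transcription units driven by cis-regulatory elements; Sp1-responsive reporter mRNA measured 24 h after dosing by RT-PCR and capillary electrophoresis fluorescence, fitted bidirectionally against DMSO baseline.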

[18] = ATG_SREBP_CIS: Attagene CIS-FACTORIAL HepG2 Assay for human Sterol Regulatory Element Binding (SREBP) (AID 2282962); conditions: HepG2 Attagene cis-factorial SREBP reporter, mRNA; actives raise or lower the signal
Summary of the method: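 Values derive from bidirectional curve fitting with DMSO as baseline. The underlying measurement is reporter mRNA from cis-element-regulated units in transiently transfected HepG2, quantified by RT-PCR and capillary electrophoresis after 24 h exposure.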

[19] = biological target: Signal transducer and activator of transcription 3 (Homo sapiens) (UniProt P40763); assay: ATG_STAT3_CIS: Attagene CIS-FACTORIAL HepG2 Assay for human Signal Transducer and Activator of Transcription 3 (STAT3) (AID 2282963); conditions: HepG2, Attagene cis-factorial STAT3 reporter transcription; actives raise or lower the signal
Chain of Signal transducer and activator of transcription 3 (Homo sapiens) (P40763 whole entry, looked up, the tested form may be a part): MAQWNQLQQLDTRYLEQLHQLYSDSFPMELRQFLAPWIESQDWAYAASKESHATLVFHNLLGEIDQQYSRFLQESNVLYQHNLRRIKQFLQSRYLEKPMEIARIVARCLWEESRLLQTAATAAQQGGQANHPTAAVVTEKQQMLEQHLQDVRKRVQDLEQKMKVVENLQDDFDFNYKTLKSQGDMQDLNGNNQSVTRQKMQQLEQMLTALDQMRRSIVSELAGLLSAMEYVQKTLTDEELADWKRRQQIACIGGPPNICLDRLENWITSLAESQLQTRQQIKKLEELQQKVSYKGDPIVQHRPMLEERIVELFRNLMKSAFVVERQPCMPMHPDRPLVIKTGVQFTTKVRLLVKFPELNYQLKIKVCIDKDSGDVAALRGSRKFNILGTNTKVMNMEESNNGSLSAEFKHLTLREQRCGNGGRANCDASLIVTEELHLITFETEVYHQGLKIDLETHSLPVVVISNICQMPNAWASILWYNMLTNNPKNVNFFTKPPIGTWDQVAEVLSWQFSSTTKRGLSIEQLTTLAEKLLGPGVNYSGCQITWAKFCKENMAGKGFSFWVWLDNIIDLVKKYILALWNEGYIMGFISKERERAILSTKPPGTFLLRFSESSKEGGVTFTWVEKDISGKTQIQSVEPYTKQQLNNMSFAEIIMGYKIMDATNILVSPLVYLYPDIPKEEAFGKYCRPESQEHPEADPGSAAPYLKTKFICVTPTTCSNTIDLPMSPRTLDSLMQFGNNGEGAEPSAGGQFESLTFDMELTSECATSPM
Summary of the method: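 Readout: fluorescent reporter mRNA fragments resolved by capillary electrophoresis. Setup: HepG2 transfected with MRTUs reporting endogenous transcription-factor activity, dosed 24 h. Gain or loss of signal fitted bidirectionally against DMSO control.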

[20] = ATG_TA_CIS: Attagene CIS-FACTORIAL HepG2 Assay for human TA Basal Promoter (AID 2282964); conditions: HepG2 Attagene CIS-factorial TA basal promoter reporter; actives raise or lower the signal
Summary of the method: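 Multiplexed mRNA reporter assay, HepG2, 24 h. Reporter cDNA amplified, 6-FAM primer-extended, HpaI-cut, CE-sized; DMSO = negative control and baseline.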

Measured: AC50

Oc1cc(Cl)ccc1Cl
active: [15] 27.6 µM
inactive: all other assays above

C=CC(=O)OC
inactive: all assays above

N#Cc1cccc(C#N)c1
inactive: all assays above

CCC(Br)(CC)C(=O)NC(N)=O
active: [15] 48.5 µM
inactive: all other assays above

Cc1ncc(C[n+]2csc(CCO)c2C)c(N)n1
inactive: all assays above

c1ccc(P(c2ccccc2)c2ccccc2)cc1
active: [4] 31.5 µM | [15] 4.59 µM
inactive: all other assays above

O=C(NC(=O)c1c(F)cccc1F)Nc1ccc(Oc2ccc(C(F)(F)F)cc2Cl)cc1F
active: [3] 4.11 µM | [15] 3.15 µM
inactive: all other assays above

O=C(O)CCCc1ccc(N(CCCl)CCCl)cc1
active: [4] 112 µM
inactive: all other assays above

C=CCc1ccc(OC(=O)Cc2ccccc2)c(OC)c1
active: [15] 8.28 µM
inactive: all other assays above

CN1C(=O)CCS(=O)(=O)C1c1ccc(Cl)cc1 (stereo not given)
inactive: all assays above

CCCCCCC1CCOC1=O (stereo not given)
active: [15] 100 µM
inactive: all other assays above

CC(C)(O)C#N
active: [15] 27.4 µM
inactive: all other assays above

C=COCCCl
inactive: all assays above
